The record followed here is PubChem BioAssay AID1508600 (Functional Genomics Laboratory (NCATS/FGL), 2020).

About 3,700 (7%) of roughly 53,000 sequences were called active.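 How the source made its calls: active means gene knockdowns whose robust z-score for IL-1 alpha signal is at least 2 or at most -2, so actives lie on both sides; inactive means the rest.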 The entries come from a sample that favours actives as a whole.

This experiment can be described thus: Components of the Cytosolic LPS Sensing Pathway: Gene Identification via Genome-wide siRNA Screen.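 Further: robust z of the log signal after scaling to non-targeting control siRNA wells of the plate.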 The conditions noted are these: RAW264.7 macrophages, IL-1a HTRF, actives lie on both sides, screened at 100 nM (by protocol), cells primed 5 h with Pam3CSK4 first. In a few lines:
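Mouse macrophage line RAW264.7 is transfected with siRNA (100 nM final), grown 48h, primed with TLR ligand Pam3CSK4 5 h and given intracellular LipidA 24 h. IL-1a in supernatant is read by HTRF and viability by luminescence.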
Take GCAUAGCCACAAGGUUAAUTT against Nat8f4: the z-score is 0.35 (inactive).

Consider GGUCAUAGAGACAGACUACTT against Lcn12, for which the z-score was -0.378 (inactive).

As for GGCCAGAGGACUAUGUUAUTT against C1s2, the z-score is 1.24 (inactive).

On to CCAGUUAAACACAUUAGCCTT against Mxra8, for which the z-score was -0.373 (inactive).

As to GGGAUUAUAGGGCGCAUUGTT against Olfr685, the z-score is -1.01 (inactive).

As to CCUGAGACAUACUUAAUGUTT against Anapc10, the z-score was 0.747 (inactive).

As to GGAAUUUGAAUCACGUUUGTT against Hprt, the z-score is 1.72 (inactive).

Consider GGACAUGUGUAAAUAAUCATT against En2, for which the z-score is 3.4 (active).

“GCAUCAUACCACUGUGUUUTT against Obox1”: the z-score is -1 (inactive).

As for GGUGAAGAGUUCAAACAUCTT against Atp9a, the z-score is 1.29 (inactive).

With GGUCCAGAUAGACAUCCUGTT against Ralb, the z-score is 0.169 (inactive).

Take GGGAAUGACUCCACAUUGCTT against Limd1: the z-score was 2.01 (active).

GGUGAAGACCAUCUUGACCTT against Clcnkb: the z-score was -1.74 (inactive).

Consider GCUAAAACCCGUUACUUCCTT against Gsta4, for which the z-score was 0.669 (inactive).

Consider GCCCUUUUACGGCAACAGATT against C2cd5, for which the z-score was -1.48 (inactive).

GGAAAGUGUUCUCUACAUGTT against Olfr1093: the z-score was 0.878 (inactive).

On to GGUCUCUGUCUCCAAGAAATT against Fam53c, for which the z-score is -1.69 (inactive).

Regarding GGAGCUGCUGUUAAUUCCATT against Col5a3, the z-score was 1.3 (inactive).

Turning to GGAAACACAAGUUCUAGGUTT against Gpx3, the z-score was 0.735 (inactive).

As for GGGACCAGAGGAAACAGAATT against Tnfsf13b, the z-score is -2.21 (active).

Consider GGGACCGUGAAGAAAAUUUTT against Tmed11, for which the z-score was -0.926 (inactive).

For GGUUAUCAAAGCUAAGAAUTT against Ifi209, the z-score is -0.0859 (inactive).

For GGCUCCUGUAAUGCUAACUTT against Zfp715, the z-score was -0.191 (inactive).

Regarding CGAGGAGUUGGAUUUCAGGTT against Dnmbp, the z-score is -0.713 (inactive).

On to GUACACCAGUGGAAGCACATT against Sprr2b, for which the z-score is -1.91 (inactive).

For GGACAUCGAGCUUCAGAUCTT against Dnm1l, the z-score is 2.68 (active).

Regarding GUUACUGCGUGGACUGUGUTT against C730034F03Rik, the z-score is -0.0785 (inactive).

Regarding GGAUGUGCAAGGAAUCUCATT against Spint1, the z-score was 0.741 (inactive).

Turning to GGCCUGUGGAAGAAAUACGTT against Pdhb, the z-score is 1.82 (inactive).

On to GGACAGCAAGACAGAAAACTT against Csf2rb2, for which the z-score is -0.26 (inactive).

Regarding CGGCUUCUCUCUUUACACATT against Fosb, the z-score was 2.51 (active).

For CCAUAAGUUUGAAGAAUCCTT against Glg1, the z-score is 1.45 (inactive).

For CGUCGUGGUUGGUAUGUAATT against Sacs, the z-score was -1.18 (inactive).

For GAUGACUAGCUCUACUUUATT against Olfr738, the z-score is -0.0882 (inactive).

Take GUUUUUCUGGGCAAUUUUATT against Olfr739: the z-score was 2.11 (active).

Consider GGCAGGACGAACAUGGCUATT against Hspb1, for which the z-score is 1.2 (inactive).

In the case of GGUAAGAGGAUCCAAGGUGTT against Fam131a, the z-score was 0.0909 (inactive).

In the case of “GGGCUGUUCCAUUUCUUUATT against Atcay”, the z-score is 0.727 (inactive).

As for GGAAGUCGGGCAAAUACAATT against Tacstd2, the z-score is 5.77 (active).

GGCAAGGAAUCAAUGUCUCTT against Fscn2: the z-score was -0.229 (inactive).

Regarding GCAACAUAUGUUCAAGAUCTT against Ccdc163, the z-score was 0.53 (inactive).

For GGAUCUUGAAGACCAAAAATT against Kazn, the z-score is -2.14 (active).

In the case of CCAUGUAAGAUGUUAAGUATT against Abcb1a, the z-score was -0.265 (inactive).

On to CCGUUUCUAUCGAGUGAAATT against Celf2, for which the z-score is 0.581 (inactive).

CCAAUUCAAUUAGACUAGATT against 9430015G10Rik: the z-score was 0.89 (inactive).

Consider GGCUUAAGGACAAGAAGAUTT against Gsn, for which the z-score is -0.747 (inactive).

For the sequence GGAAGAAAACAGCGAUUUGTT against Ppp1r15a, the z-score was -0.447 (inactive).

Turning to GCAUUCAUUGAUCAAUUCUTT against Zbtb6, the z-score is 2 (active).

In the case of GCAUUAUAAAAAGGUUCCGTT against Atp2b1, the z-score is 1.81 (inactive).

As for CGCUAAUCUUCGAAAACCUTT against Abcc12, the z-score was -0.998 (inactive).

As to GGUCCUACUUACUACUGCCTT against Fam83h, the z-score is 0.265 (inactive).

On to GCAAUAGAAUCACAUAGGATT against Glyctk, for which the z-score is 1.35 (inactive).

Consider GGAUGCUGUAACACUUUAUTT against Bcl6, for which the z-score is 3.31 (active).

For GCGAUGGACUCAAAAAACUTT against Ehd3, the z-score was 0.0497 (inactive).

As to GGUCAGGUAGGGAUAUACATT against Dele1, the z-score is -1.59 (inactive).

On to CCCAAGAGUGUUUGAGAACTT against Zbtb43, for which the z-score is 0.213 (inactive).

For the sequence GGAUGUGAUGAAGUUGGCCTT against Olfr78, the z-score was -1.96 (inactive).

Consider CCUUGAUACCUUUCCAUGUTT against 9130008F23Rik, for which the z-score is -0.68 (inactive).

For CCUGCUCAAACUUUUGUGGTT against Ephx4, the z-score was 0.928 (inactive).

For the sequence GGAGAAAGUUGAACGUAUUTT against Cct2, the z-score is -2.58 (active).

Take CCCUGUAACCAAUAAGAAGTT against Snrpa1: the z-score is -0.401 (inactive).

As for GGAGAGAGAGAAGAAGGAUTT against Zmat2, the z-score is -1.47 (inactive).

Regarding GGUGGUCUACUUCACCGCATT against Slc6a20a, the z-score is 0.466 (inactive).

For the sequence GCAAAUAAUGAGGUCCAGATT against Rbms2, the z-score was -0.377 (inactive).

In the case of GGAAGAUUUCACAUCUCAGTT against Pdia5, the z-score is -0.528 (inactive).

On to GAGUUCCAGUUUAUCCCUUTT against Klra1, for which the z-score was -2.06 (active).

GGGCUUAUUCUGUUAAUAGTT against Mttp: the z-score was -0.215 (inactive).

For GCAAGUAGAAACCCUUAAUTT against Scara5, the z-score was -0.0354 (inactive).

Consider GCAACAUAUGGUAUACUGUTT against Mdm4, for which the z-score was 1.41 (inactive).

In the case of GGCCUAAGGCUGUGAAUGUTT against D2hgdh, the z-score is -2.59 (active).

GCCUUAAUGCUUCAAGGUGTT against Hspd1: the z-score was 0.021 (inactive).

In the case of GGCAUAUGCACUUUAUUUCTT against Cep97, the z-score is -0.339 (inactive).

Take GGACAGAGAACAAAUGACCTT against 4931417E11Rik: the z-score was -1.91 (inactive).

With GUUUCUUCCAAACUCCAUCTT against Olfr487, the z-score was 0.622 (inactive).

For GGAUAUGUUUGGUUAUUUCTT against Acbd4, the z-score is -0.0997 (inactive).

As for CCAUAUACCCUCGAUGCCATT against Abhd16b, the z-score was -2.76 (active).

“CCGAAGUGCCAUGCCAUUUTT against Pdlim1”: the z-score is 0.399 (inactive).

Take CGGCAUGCUGUGGAAAAAGTT against Btrc: the z-score was -0.869 (inactive).

Consider GCAACUGUUACUUCUCAACTT against Lrif1, for which the z-score is 0.598 (inactive).

On to GGGUUAUCUAUGCAAAUCCTT against Odc1, for which the z-score was 0.569 (inactive).

In the case of GCACACUGAUGAACUUACCTT against Ston2, the z-score is 2.55 (active).

In the case of GGAACCAAUCGGGAUUUUGTT against B330016D10Rik, the z-score was 0.179 (inactive).

Regarding GGAAAACCAUGAAGCCAUGTT against Dnase1l3, the z-score is 0.69 (inactive).

Consider GGAGAAGUCCAUACGGAUCTT against Gpr18, for which the z-score was 0.184 (inactive).

Turning to GGACAAAGUGAAUUAUAGCTT against Tmem123, the z-score is 1.12 (inactive).

Regarding GGACGAGAACAUCUUAAUCTT against Pim1, the z-score is 1.58 (inactive).

For the sequence GGUCGUCUUUUAAGAGUUUTT against Ccdc71l, the z-score is 3.03 (active).

For the sequence GGGACAGAUACAGUUCAUGTT against Zan, the z-score was -0.114 (inactive).

For CGCCUUAAACGAAGCUGCUTT against 1700034E13Rik, the z-score is -1.28 (inactive).

Turning to GGAUUAUGAUCCAGAAUUCTT against Omd, the z-score is 2.96 (active).

CGACACUCAAUGUGAACUUTT against Grtp1: the z-score is -0.881 (inactive).

In the case of GGAAAGAAAAAUGAAGCUUTT against Tmem167b, the z-score is -0.548 (inactive).

In the case of GCUAUCAAAGCUAAUACAUTT against Mrps9, the z-score is 3.41 (active).

With GGUGGUUUUUUGUUGUUGUTT against Lhfpl4, the z-score was 0.277 (inactive).

For the sequence GGAGAUGAUCGACGAAGUATT against Tnnc1, the z-score was 0.914 (inactive).

For the sequence GGAGAAAGUCAAGACCCUCTT against Jund, the z-score was 0.473 (inactive).

In the case of GGCACUGUAAAUGUACUCATT against Rbak, the z-score was -2.54 (active).

In the case of GGAAUGUCUAUCACAAUGGTT against Vmn1r230, the z-score was 1.78 (inactive).

Consider GCAAAGACAAUCUUUAAGGTT against Pde4d, for which the z-score was -0.747 (inactive).

Turning to GGUAGCAGACAGCUACCCUTT against Tnfsf15, the z-score was 0.405 (inactive).

As to GGUCUUCUUCUUCAAAGCUTT against Mrpl46, the z-score is -1.27 (inactive).

Regarding GGAAAACAAGAAAGAUGAATT against Snupn, the z-score was -1.05 (inactive).

For GCCUUGAUAAUUUUGUAAGTT against Gimap9, the z-score is 0.533 (inactive).

Turning to CCGUGAUCCCUUUUCACCATT against 6030445D17Rik, the z-score is -2.26 (active).

As for GGCAUGAUGAUAUUUGAAATT against Glrp1, the z-score was -0.142 (inactive).

For GGGUGCCUAGCAGAUGAACTT against Sp110, the z-score is -0.912 (inactive).

Turning to GGAUACAAUCCUUUUGGAUTT against Dnajb1, the z-score was 0.205 (inactive).

For the sequence GGAAAUGGUCCCUCUGUGUTT against Tspoap1, the z-score was -2.99 (active).
